# DAX1 inh-1: DAX1 (NR0B1) inhibitors, primary screen, cell-based, HEK293, Gal4-DAX1, luciferase luminescence; Nuclear receptor subfamily 0 group B member 1 (Homo sapiens), P51843; HEK293 Gal4-DAX1 luciferase reporter; inhibition, % at 6.75 µM; 340,000 compounds, 0.99% hits;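 active = inhibition above the mean over all tested compounds plus 3 SD, cut at about 4.2% in these data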;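 note: 0% = DAX1-transfected cells with DMSO and 100% = empty-vector control cells with DMSO; inhibition shows as a rise in luminescence from relieved DAX1 repression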
# Target sequence (P51843 207-470 limits assumed): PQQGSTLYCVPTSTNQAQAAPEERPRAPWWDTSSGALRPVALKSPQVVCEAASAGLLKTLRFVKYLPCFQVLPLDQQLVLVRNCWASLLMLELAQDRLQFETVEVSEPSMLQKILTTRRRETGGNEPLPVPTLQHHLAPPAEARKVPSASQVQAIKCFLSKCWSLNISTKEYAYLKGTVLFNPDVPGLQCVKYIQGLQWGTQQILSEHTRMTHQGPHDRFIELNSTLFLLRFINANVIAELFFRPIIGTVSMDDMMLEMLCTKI
# DAX1 inh-2: DAX1 (NR0B1) inhibitors on StAR promoter, primary screen, cell-based, luminescence, SF-1 (NR5A1), full-length DAX-1; HEK293T StAR-luciferase reporter, SF-1/DAX-1 repression relief; inhibition, % at 6.8 µM; 370,000 compounds, 1.1% hits; AID 652010, 2013;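 active = inhibition above the mean over all tested compounds plus 3 SD, cut at about 3.6% in these data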;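 note: 0% = DAX-1 cells with DMSO and 100% = cells lacking DAX-1 with DMSO; higher inhibition means more luminescence from relief of DAX-1 repression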
# hcDAF12 agonist: H. contortus DAF-12 nuclear receptor activators, primary screen, cell-based, luminescence, HEK293, lit1-tk-luc reporter; AID 652067, 2013; activation, % at 6.8 µM; 370,000 compounds, 1.4% hits; HEK293 hcDAF-12 lit1-tk-luc reporter; 0% DMSO, 100% Δ7-dafachronic acid;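 active = activation above the mean of all tested compounds plus 3 SD, cut at about 5.5% in these data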;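 note: 100% = response to 3 µM Δ7-dafachronic acid high control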
# SMARCA2 activ: SMARCA2 (BRM) function activators, primary screen, cell-based, luminescence, high throughput; MG213 cells, MMTV-luciferase reporter, dexamethasone, overnight; activation, % at 9.1 µM; 370,000 compounds, 1% hits; in the data active = activation above about 7.8%;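 note: 0% = vehicle wells and 100% = reference activator wells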
# ssDAF12 agonist: S. stercoralis DAF-12 nuclear receptor activators, primary screen, cell-based, luminescence, HEK293, GRIP1 co-expression, lit1-tk-luc | Nuclear hormone receptor DAF-12 (Strongyloides stercoralis) | HEK293 ssDAF-12/GRIP1 lit1-tk-luc reporter; % of 3 µM dafachronic acid response | activation, % at 6.8 µM | 370,000 compounds, 1% hits | AID 652126, 2013;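 active = activation above the mean over all tested compounds plus 3 SD, cut at about 0.9% in these data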;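 note: 0% = DMSO-only wells and 100% = 3 µM delta7-dafachronic acid wells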
# hgDAF-12 ag: H. glycines DAF-12 receptor agonists, primary screen, cell-based, luminescence, HEK293, GAL4 fusion, UAS-luciferase. HEK293 GAL4-hgDAF12 UAS-luciferase reporter, agonist luminescence; normalized to butyrate control. activation, % at 6.8 µM. 370,000 compounds, 1.8% hits. AID 687014, 2013;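 active = activation above a cutoff set at the mean of all screened compounds plus 3 SD, cut at about 10% in these data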;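 note: 0% = DMSO wells and 100% = sodium butyrate wells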
# DAX1 inh confirm: DAX1 (NR0B1) inhibitors relieving SF-1 repression, confirmation, cell-based, luminescence, HEK293T, full-length DAX-1, SF-1 activated StAR promoter. shares compounds with DAX1 inh-2. HEK293T StAR-promoter luciferase reporter, SF-1/DAX-1 repression. inhibition, % at 6.8 µM. 2,400 compounds, 87% hits. AID 652134, 2013;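 active = inhibition above the average of every tested compound plus 3 SD, cut at about 3.8% in these data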;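 note: 0% = DAX-1 cells with DMSO and 100% = no DAX-1 control cells with DMSO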
# SF1 AF2mut Luc: StAR reporter signal changes without DAX1, counter-screen for DAX1 inhibitor project, cell-based, luminescence, AF-2 mutant SF-1, transactivation | 2,400 compounds, 78% hits | shares compounds with DAX1 inh-2 | inhibition, % at 6.8 µM | HEK293 StAR-luciferase, SF-1 AF2 mutant;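 active = inhibition above the mean of all tested compounds plus 3 SD, cut at about 3% in these data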;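 note: 0% = DAX-1 transfected cells with DMSO and 100% = cells without DAX-1 with DMSO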
# SMARCA2 act conf: SMARCA2 (BRM) function activators, confirmation, cell-based, luminescence, triplicate; shares compounds with SMARCA2 activ; MG213 cells, MMTV-luciferase with dexamethasone, overnight; MG213 cells expressing E1A, Rb sequestered; DMSO wells 0%, reference activator 100%; activation, % at 9.1 µM; 3,500 compounds, 30% hits; AID 652260, 2013;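 active = activation above its plate's cutoff, the mean activation of tested wells plus 3 SD, cut at about 7.9% in these data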
# VP16 Luc act: GAL4-VP16 luciferase reporter activation, counter-screen for SMARCA2 (BRM) activator project, cell-based, pG5luc, luminescence, high throughput | 3,500 compounds, 41% hits | shares compounds with SMARCA2 activ | HEK293 GAL4-VP16 pG5luc reporter; scaled: DMSO wells 0%, SAHA wells 100% | AID 686939, 2013 | activation, % at 9.1 µM;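 active = activation above the solvent-only control well mean plus 3 SD, averaged across control plates, cut at about 5.2% in these data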
# LXR ag: LXR agonists, Gal4 luciferase reporter, confirmation, counter-screen for hcDAF-12 agonist project, cell-based, luminescence, HEK293, H. contortus campaign. HEK293 Gal4-LXR tk-luc reporter, 24 h; normalized: DMSO 0%, positive control 100%. shares compounds with hcDAF12 agonist. AID 743027, 2013. 3,400 tested, under 10 active. activation, % at 6.8 µM;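 active = mean percent activation of the reporter above a cutoff set as the average over tested compounds plus their standard deviation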
# Target sequence (P55055 whole entry, looked up, the tested form may be a part): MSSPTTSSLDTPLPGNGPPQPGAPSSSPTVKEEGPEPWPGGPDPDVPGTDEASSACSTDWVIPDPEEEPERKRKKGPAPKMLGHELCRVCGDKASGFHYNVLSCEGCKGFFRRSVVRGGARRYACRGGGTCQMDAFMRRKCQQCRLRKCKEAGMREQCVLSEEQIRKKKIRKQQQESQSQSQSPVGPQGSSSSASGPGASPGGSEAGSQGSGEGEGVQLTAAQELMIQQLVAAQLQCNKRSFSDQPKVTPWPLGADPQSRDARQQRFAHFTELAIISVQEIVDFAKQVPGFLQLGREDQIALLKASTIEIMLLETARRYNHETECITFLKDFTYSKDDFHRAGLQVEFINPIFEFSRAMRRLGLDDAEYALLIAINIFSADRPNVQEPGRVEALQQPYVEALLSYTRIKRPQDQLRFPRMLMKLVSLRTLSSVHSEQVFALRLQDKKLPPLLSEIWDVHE
# hcDAF12 conf: H. contortus DAF-12 receptor agonists, confirmation, cell-based, luminescence, HEK293, lit1-tk-luc, triplicate; shares compounds with hcDAF12 agonist; HEK293 hcDAF-12 lit1-tk-luc reporter; % of Δ7-dafachronic acid response; activation, % at 6.8 µM; 3,400 compounds, 61% hits;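 active = mean activation across triplicate tests above the threshold derived from the earlier primary screen, cut at about 5.5% in these data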;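 note: 0% = DMSO only wells and 100% = 3 µM Δ7-dafachronic acid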
# hgDAF12 ag: H. glycines DAF-12 receptor agonists, confirmation, cell-based, luminescence, HEK293, GAL4-LBD fusion | shares compounds with hgDAF-12 ag | HEK293 GAL4-hgDAF12 luciferase reporter, agonist mode; percent of butyrate response | activation, % at 6.8 µM | 3,300 compounds, 80% hits;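 active = mean activation over triplicate wells above the hit cutoff derived from the earlier primary screen, cut at about 11% in these data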;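 note: 0% = DMSO low control and 100% = 2 mM sodium butyrate high control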
# LXR ag 2: LXR agonists, Gal4 luciferase reporter, confirmation, counter-screen for hgDAF-12 agonist project, cell-based, luminescence, HEK293, H. glycines campaign; shares compounds with hgDAF-12 ag; 24 h; activation, % at 6.8 µM; 3,300 tested, under 10 active;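 active = mean activation of the triplicate above a set limit carried over from the primary screen, none filed active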
# Starred values were filed as active, the others as inactive; . = no result shown. This is a sample that favours compounds with a hit; in the whole collection about 4.8% have one here.
SMILES,DAX1 inh-1,DAX1 inh-2,hcDAF12 agonist,SMARCA2 activ,ssDAF12 agonist,hgDAF-12 ag,DAX1 inh confirm,SF1 AF2mut Luc,LXR ag,hcDAF12 conf,hgDAF12 ag,LXR ag 2,others
Cc1nn(-c2nnc(NC3CCCCC3)nn2)c(C)c1Br,3.7,5.2*,6.1*,2.4,1.8*,17.9*,12.7*,8.3*,.,.,15.6*,0.7,
O=C(/C(C=Nc1ccc(Br)cc1)=C(/O)c1ccco1)C(F)(F)F,-0.1,5.3*,5.3,6.8,0.2,18.9*,16.9*,-3.4,.,.,16.5*,1.1,
CCC(=O)Nc1ccc2c(c1)ncn2-c1ccc(C)cc1,1.6,7.4*,2.6,8.6*,-0.3,13.4*,9.0*,5.5*,.,.,11.0*,0.4,SMARCA2 act conf=5.7;VP16 Luc act=8.7*
COc1ccc2nc(NC(=O)C3COc4ccccc4O3)sc2c1 (configuration not stated),0.9,5.6*,6.4*,4.8,0.4,18.7*,12.3*,7.6*,.,.,11.5*,0.6,
O=C(/C=C/c1ccccc1Cl)Nc1cccc(O)c1,-0.8,5.8*,10.3*,3.3,0.2,24.3*,17.3*,10.7*,2.3,6.5*,19.9*,1.2,
c1cncc(-c2nc3cc4ccccc4cc3[nH]2)c1,4.6*,7.8*,9.5*,8.4*,1.5*,20.6*,11.0*,5.3*,1.8,9.6*,20.6*,1.1,SMARCA2 act conf=13.2*;VP16 Luc act=17.5*
O=C(CSc1ccccn1)N1CCc2ccccc21,0.9,6.9*,1.7,5.6,0.0,15.8*,12.3*,5.7*,.,.,13.6*,0.5,
COc1cccc(C(=O)O/N=C(\N)c2ccncc2)c1OC,2.3,0.6,0.9,3.8,-0.6,4.2,.,.,.,.,.,.,
Cc1ccc(/C=N\NC(=O)CN2CCN(S(=O)(=O)c3ccc(Br)cc3)CC2)s1,.,-0.8,-1.5,0.2,-1.8,-1.6,.,.,.,.,.,.,
OC(c1ccc(F)cc1)c1nc(-c2cnc3ccccc3c2)cs1 (configuration not stated),.,5.1*,6.6*,0.3,0.6,16.1*,11.0*,8.1*,1.3,7.9*,19.2*,0.9,
O=C(OC12CCCN(C1)/C(=C/c1cccc(Cl)c1)C2)C1CCCCC1 (configuration not stated),.,-0.6,0.6,-2.3,-1.5,-0.3,.,.,.,.,.,.,
C/C(CC(=O)Nc1ccc2c(c1)OCCO2)=N\NC(=O)c1ccccn1,0.8,6.4*,6.2*,9.5*,0.3,15.4*,1.0,-0.6,.,.,6.6,0.1,SMARCA2 act conf=1.5;VP16 Luc act=1.5
O=C(Nc1ccc(C(F)(F)F)cc1)OC1CCC12CCCCC2 (configuration not stated),.,0.0,-1.0,0.5,-1.0,-2.4,.,.,.,.,.,.,
Cc1ccc(NC(=O)CSc2nccn2Cc2ccco2)c(C)c1,0.5,6.3*,7.2*,10.8*,-0.1,13.6*,7.8*,3.2*,0.9,7.0*,13.7*,0.6,SMARCA2 act conf=9.9*;VP16 Luc act=6.5*
COc1ccc(C(=O)Nc2nnc(SCC(=O)Nc3ccc(NC(C)=O)cc3)s2)c(OC)c1,9.3*,12.7*,8.7*,6.2,0.7,14.5*,13.6*,7.2*,1.3,7.6*,19.1*,1.1,
COc1ccc(N2CCN(C3CCCN(S(=O)(=O)c4ccccc4)C3)CC2)cc1 (configuration not stated),0.0,-1.3,-1.1,0.5,-1.4,-3.3,.,.,.,.,.,.,
COc1ccc(S[C@]2(C(=O)N(C)C)CC(=O)N(C(=O)/C=C/c3ccccc3)[C@@H]2c2ccc(OC)cc2)cc1,.,-2.8,-1.9,-2.9,-1.3,-1.1,.,.,.,.,.,.,
O=C(Nc1ccccc1)c1ccc(-c2ccccc2)s1,4.2,5.4*,2.1,4.3,0.7,14.2*,12.1*,8.5*,.,.,16.8*,0.5,
COC(=O)[C@]12C[C@H](CC(=O)N3CCC(c4ccccc4)CC3)C(=O)N(Cc3ccc4c(c3)OCO4)C1=C[C@H](C(C)(C)C)O[C@@H]2C,.,-0.8,1.8,0.5,-1.4,-1.1,.,.,.,.,.,.,
Cc1cc(NCCCN2CCOCC2)n2ncc(-c3ccc(Cl)cc3)c2n1,1.0,0.5,3.0,2.4,-1.1,4.8,.,.,.,.,.,.,
O=[N+]([O-])c1ccc(CN2[C@H](COCc3ccccc3)C=CS2(=O)=O)cc1,.,-0.8,-1.5,-3.5,-0.9,0.8,.,.,.,.,.,.,
COc1ccc(OC)c(CN2C(=O)CSCCC2(C)c2nnnn2C2CCCC2)c1 (configuration not stated),.,-0.2,4.1,0.4,-1.4,1.9,.,.,.,.,.,.,

# Source: PubChem
